A short description of assay [1]: yeast TOR pathway RPL19A-GFP modulators, primary screen, cell-based, S. cerevisiae, multiplex flow cytometry (AID 1862; in the data active = percent of DMSO control GFP below about 86%;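 note: lower values mimic rapamycin by blocking the RPL19A rise seen in DMSO cells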). Particulars: S. cerevisiae RPL19A-GFP strain, flow cytometry fluorescence, 3 h; at 10 µM; stronger effect = lower value. (Flow cytometry measures light scatter and fluorescence of single cells or particles in a stream.)
A short description of assay [2]: modulators of MEP2-GFP levels in yeast, primary screen, S. cerevisiae, multiplex flow cytometry (AID 1867;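 active = GFP response, as percent of the DMSO control, above the screen-wide mean plus 3 SD, about 139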;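 note: median GFP channel fluorescence of barcode-gated MEP2-GFP cells measured by flow cytometry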). The settings on record: S. cerevisiae MEP2-GFP strain, 3 h, at 10 µM, stronger effect = higher value, 100% means same as DMSO wells.
Assay [3] in a line: modulators of CIT2-GFP expression in yeast, primary screen, S. cerevisiae, GFP fusion, multiplex flow cytometry (AID 1870;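 active = percent response above a set limit, the screen-wide mean plus 3 SD, cut at about 130% in these data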;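 note: barcoded CIT2-GFP strain pooled with four other GFP strains with rapamycin as positive control; median GFP fluorescence per well over plate mean of DMSO wells so 100% = DMSO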). The settings on record: 3 h, at 10 µM, stronger effect = higher value.
A short description of assay [4]: modulators of LAP4-GFP expression in yeast, primary screen, S. cerevisiae, multiplex flow cytometry (AID 1873;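 active = GFP signal, as percent of the solvent control, above the screen mean plus 3 SD, about 149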). Particulars: 3 h, at 10 µM, stronger effect = higher value.
Assay [5] is described as follows: modulators of AGP1-GFP expression in yeast TOR pathway, primary screen, cell-based, multiplex flow cytometry, S. cerevisiae (AID 1887;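 active = GFP signal above the screen-wide mean plus 3 SD, that is over about 124.5% of the solvent control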;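 note: AGP1-GFP fusion strain of S. cerevisiae within a five-strain barcoded multiplex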). Particulars: 3 h, at 10 µM, stronger effect = higher value.
Assay [6] is described as follows: inhibitors of CD8+ T cell-vesicle binding, pilot screen, LFA-1/ICAM-1 modulator project, MLPCN validation set, flow cytometry (AID 2523).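 For vesicle binding response: mean PE anti-B7-1 fluorescence of CD8+ cells relative to row control; 100% = QL9-loaded vesicles with DMSO vehicle in the same plate row.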 The settings on record: 2C mouse CD8+ T cells, at 7 µM, stronger effect = lower value; double positive events: measured here: CD8+/vesicle+ event percentage.
Assay [7] has as its target Integrin beta-1 (Homo sapiens) + Integrin alpha-4 (Homo sapiens) (UniProt P13612+P05556). Nature of the assay: inhibition of HUTS-21 binding to VLA-4, pilot screen, VLA-4 allosteric modulator project, U937 cells, HUTS-21 mAb, flow cytometry, validation set (AID 2674;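 active = inhibition above 50%, about 3 SD of the validation set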;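 note: antibody binding induced by the VLA-4 ligand LDV present at three times its Kd; 0% = LDV ligand with antibody and no compound and 100% = antibody without LDV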). Particulars: HUTS-21 LIBS mAb binding, at 6.7 µM, stronger effect = higher value, binding induced by LDV ligand.
The nature of assay [8]: superoxide lowering in aged yeast cells, pilot screen, validation compound set (AID 2706;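 active = superoxide response below 65% of plate, a cut near 3 SD across the whole screen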;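 note: yeast exposed to compound for one week at 30 degrees C before staining; 100% = mean of all compound wells on the same plate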). The settings on record: S. cerevisiae aging, superoxide DHE fluorescence; at 10 µM; stronger effect = lower value.
Assay [9] deals with Beta-adrenergic receptor kinase 1 (Homo sapiens) (UniProt P25098). Nature of the assay: GRK2 binders displacing RNA aptamer, biochemical, validation, human GRK2, bead flow cytometry (AID 488806;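 active = aptamer binding inhibition above 30%, about 3 SD of noise from non-fluorescent compounds; inactive = inhibition at or below 30%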). Particulars: bead-bound GRK2, FAM-aptamer displacement, at 10 µM, stronger effect = higher value.
Sequence of Beta-adrenergic receptor kinase 1 (Homo sapiens) (P25098 whole entry, looked up): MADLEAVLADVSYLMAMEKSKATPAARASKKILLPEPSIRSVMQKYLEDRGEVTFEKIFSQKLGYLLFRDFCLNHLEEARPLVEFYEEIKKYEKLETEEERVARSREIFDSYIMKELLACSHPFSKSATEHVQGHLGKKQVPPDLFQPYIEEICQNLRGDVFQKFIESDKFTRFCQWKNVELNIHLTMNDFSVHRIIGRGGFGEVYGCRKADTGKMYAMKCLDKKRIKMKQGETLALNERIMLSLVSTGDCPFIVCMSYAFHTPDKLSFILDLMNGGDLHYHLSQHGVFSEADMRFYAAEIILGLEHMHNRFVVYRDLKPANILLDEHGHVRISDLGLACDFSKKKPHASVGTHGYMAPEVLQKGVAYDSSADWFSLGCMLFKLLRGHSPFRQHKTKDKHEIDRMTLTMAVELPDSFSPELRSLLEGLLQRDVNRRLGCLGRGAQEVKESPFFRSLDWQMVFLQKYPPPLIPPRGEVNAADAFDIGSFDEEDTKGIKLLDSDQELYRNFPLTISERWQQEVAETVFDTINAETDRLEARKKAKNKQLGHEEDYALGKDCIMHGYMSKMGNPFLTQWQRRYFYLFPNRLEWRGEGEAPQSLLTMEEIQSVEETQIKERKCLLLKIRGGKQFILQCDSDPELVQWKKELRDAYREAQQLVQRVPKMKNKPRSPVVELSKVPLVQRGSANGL
For assay [10], the target named is Beta-2 adrenergic receptor (Homo sapiens) (UniProt P07550). Nature of the assay: beta2AR agonists driving receptor internalization, pilot screen, cell-based, FAP fluorogen, flow cytometry, validation set (AID 504459;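 active = percent response above 42, roughly 3 SD of non-fluorescent test compounds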;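 note: agonist-driven loss of surface beta2AR via internalization measured by FAP dye flow cytometry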). Particulars: Am2.2-beta2AR cells, FAP surface receptor flow cytometry; at 10 µM; stronger effect = higher value.
Sequence of Beta-2 adrenergic receptor (Homo sapiens) (P07550 whole entry, looked up): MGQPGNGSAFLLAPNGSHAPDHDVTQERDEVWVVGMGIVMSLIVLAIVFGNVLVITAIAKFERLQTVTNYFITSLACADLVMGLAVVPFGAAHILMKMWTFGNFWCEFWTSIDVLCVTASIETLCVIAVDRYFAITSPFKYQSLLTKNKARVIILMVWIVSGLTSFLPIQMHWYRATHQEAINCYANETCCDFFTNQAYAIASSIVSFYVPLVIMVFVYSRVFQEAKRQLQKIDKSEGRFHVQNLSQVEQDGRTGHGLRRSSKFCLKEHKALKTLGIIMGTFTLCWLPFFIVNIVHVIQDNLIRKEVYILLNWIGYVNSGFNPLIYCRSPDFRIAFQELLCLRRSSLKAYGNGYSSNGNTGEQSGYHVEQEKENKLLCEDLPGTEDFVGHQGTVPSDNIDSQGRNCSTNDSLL
Assay [11] addresses AP-2 complex subunit beta (Homo sapiens) (UniProt P63010). Nature of the assay: inhibitors of arrestin peptide binding to AP2, pilot screen, biochemical, validation set, GST-AP2 beads, flow cytometry (AID 504541;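 active = inhibition above 54%, about 3 SD of non-fluorescent compounds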;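 note: AP2 carries R879A mutation and is captured from E. coli lysate; bead-bound FITC arrestin peptide fluorescence measuring arrestin peptide binding to AP2; 0% = DMSO wells and 100% = excess unlabeled arrestin peptide control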). The settings on record: FITC arrestin peptide, at 10 µM, stronger effect = higher value, AP2 beta2 appendage fragment, R879A mutant.
A short description of assay [12]: yeast V-ATPase proton transport modulators, S. cerevisiae, pHLuorin, HTS validation (AID 504600; in the data active = response above about 15%;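 note: plate controls were DMSO for no effect and reference compound for full effect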). Particulars: S. cerevisiae pHLuorin cytosolic pH, at 10 µM, stronger effect = higher value.
In assay [13] the test system is anti-desmoglein-3 scFv antibody binding to human DSG3. Nature of the assay: inhibitors of anti-DSG3 scFv binding to DSG3, pilot screen, biochemical, validation compound set, bead-based, flow cytometry (AID 588368;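 active = binding below the plate cutoff, the plate median minus 3 SD, with a reading above zero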;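 note: signal is the median channel fluorescence of bead-bound GFP antibody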). The settings on record: Protein G beads, DSG3-Fc, scFv-GFP binding, at 10 µM, stronger effect = lower value.
Assay [14] can be described thus: inhibitors of fungal efflux pumps CDR1, CDR2, MDR1, pilot screen, validation compound set, multiplex, phenotypic (AID 588506;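 active = efflux inhibition above 0.42, the validation set average plus 4 SD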;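 note: Nile Red retained in cells so higher fluorescence means more efflux inhibition; 0 = negative control wells and 1 = enniatin B 25 µM full block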). Particulars: S. cerevisiae pump-expressing triplex, Nile Red efflux flow cytometry; at 10 µM; stronger effect = higher value; the pumps come from Candida albicans.
Assay [15] concerns the target ATP-binding cassette sub-family B member 6 (Homo sapiens) (UniProt Q9NP58). Nature of the assay: ABCB6 transporter inhibitors, pilot screen, K562-ABCB6 cells, flow cytometry, validation set (AID 588550;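 active = inhibition above the screen-wide mean plus 3 SD, about 51%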;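 note: 0% = DMSO wells and 100% = benzethonium chloride 70 µM positive control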). Particulars: K562-ABCB6 porphyrin accumulation, 1 h, at 10 µM, stronger effect = higher value.
The nature of assay [16]: promoters of myeloid differentiation in arrested cells, primary screen, cell-based, GFP/MAC1 double positive, flow cytometry, validation set (AID 588685;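 active = differentiation response of at least 50%, scaled between solvent and reference control, from cells with both markers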;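 note: compound exposure lasts four days before antibody staining and flow analysis; 0% = DMSO wells and 100% = 5 µM fulvestrant positive control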). Particulars: ER-HoxA9 marrow cells, stronger effect = higher value, normalized: vehicle 0, fulvestrant 100.

Inconclusive results are not listed. The source made the active and inactive calls.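 Rule for the calls, unless noted: active = response below a set limit, under 55% cells CD8-positive and vesicle-bound, and CD8 cells' 90th-percentile brightness under 279; inactive = the rest.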

What is called inhibition is the relative decrease from the control value, in per cent.

Sequence of Integrin beta-1 (Homo sapiens) + Integrin alpha-4 (Homo sapiens) (P05556 whole entry, looked up): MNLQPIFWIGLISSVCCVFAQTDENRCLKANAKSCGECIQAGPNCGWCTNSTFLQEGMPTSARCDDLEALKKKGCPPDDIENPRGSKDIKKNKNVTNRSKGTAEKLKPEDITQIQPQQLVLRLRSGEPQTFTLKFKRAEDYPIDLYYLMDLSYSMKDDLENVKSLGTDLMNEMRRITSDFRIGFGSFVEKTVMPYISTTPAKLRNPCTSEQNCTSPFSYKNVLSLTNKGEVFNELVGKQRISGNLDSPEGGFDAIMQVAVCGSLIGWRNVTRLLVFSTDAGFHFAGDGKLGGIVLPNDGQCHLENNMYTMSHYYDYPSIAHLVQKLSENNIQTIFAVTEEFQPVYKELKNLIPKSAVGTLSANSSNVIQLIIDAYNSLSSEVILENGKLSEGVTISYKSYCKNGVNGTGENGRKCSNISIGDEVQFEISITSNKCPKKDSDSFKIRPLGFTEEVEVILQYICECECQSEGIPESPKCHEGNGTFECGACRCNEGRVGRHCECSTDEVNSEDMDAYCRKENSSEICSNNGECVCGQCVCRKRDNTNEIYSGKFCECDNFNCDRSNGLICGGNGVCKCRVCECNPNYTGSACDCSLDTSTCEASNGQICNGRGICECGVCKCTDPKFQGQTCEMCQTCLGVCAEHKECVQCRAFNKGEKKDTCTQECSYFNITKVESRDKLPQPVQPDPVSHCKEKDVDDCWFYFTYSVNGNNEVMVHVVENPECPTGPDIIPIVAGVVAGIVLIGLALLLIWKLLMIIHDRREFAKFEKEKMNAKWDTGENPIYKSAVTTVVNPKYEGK
Sequence of Integrin beta-1 (Homo sapiens) + Integrin alpha-4 (Homo sapiens) (P13612 whole entry, looked up): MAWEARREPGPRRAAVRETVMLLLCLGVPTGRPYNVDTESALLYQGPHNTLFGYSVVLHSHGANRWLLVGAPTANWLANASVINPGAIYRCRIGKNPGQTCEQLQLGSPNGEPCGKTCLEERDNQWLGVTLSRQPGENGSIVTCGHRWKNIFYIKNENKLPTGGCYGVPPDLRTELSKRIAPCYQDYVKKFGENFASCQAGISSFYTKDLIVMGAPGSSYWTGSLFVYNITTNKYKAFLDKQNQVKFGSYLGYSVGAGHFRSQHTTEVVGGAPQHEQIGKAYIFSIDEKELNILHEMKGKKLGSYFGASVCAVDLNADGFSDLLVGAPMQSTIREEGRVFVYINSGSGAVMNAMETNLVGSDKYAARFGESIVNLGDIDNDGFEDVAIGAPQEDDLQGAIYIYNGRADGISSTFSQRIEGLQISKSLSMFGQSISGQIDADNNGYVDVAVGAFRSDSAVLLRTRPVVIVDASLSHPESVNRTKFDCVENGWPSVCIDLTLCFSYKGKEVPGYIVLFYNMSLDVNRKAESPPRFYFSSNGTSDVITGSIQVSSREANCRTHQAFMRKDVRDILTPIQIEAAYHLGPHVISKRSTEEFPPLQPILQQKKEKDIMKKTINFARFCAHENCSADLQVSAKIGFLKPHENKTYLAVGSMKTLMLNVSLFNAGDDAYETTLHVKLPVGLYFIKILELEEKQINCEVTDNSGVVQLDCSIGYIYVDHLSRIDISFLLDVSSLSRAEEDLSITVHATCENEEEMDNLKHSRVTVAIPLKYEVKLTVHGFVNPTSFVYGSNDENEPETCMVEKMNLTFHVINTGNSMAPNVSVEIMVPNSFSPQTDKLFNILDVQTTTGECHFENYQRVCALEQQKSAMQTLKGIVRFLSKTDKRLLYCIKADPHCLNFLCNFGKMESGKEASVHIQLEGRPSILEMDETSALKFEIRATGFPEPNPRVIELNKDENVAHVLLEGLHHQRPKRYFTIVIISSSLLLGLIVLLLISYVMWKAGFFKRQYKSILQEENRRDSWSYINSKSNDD
Sequence of AP-2 complex subunit beta (Homo sapiens) (P63010 whole entry, looked up, the tested form may be a part, one chain of several): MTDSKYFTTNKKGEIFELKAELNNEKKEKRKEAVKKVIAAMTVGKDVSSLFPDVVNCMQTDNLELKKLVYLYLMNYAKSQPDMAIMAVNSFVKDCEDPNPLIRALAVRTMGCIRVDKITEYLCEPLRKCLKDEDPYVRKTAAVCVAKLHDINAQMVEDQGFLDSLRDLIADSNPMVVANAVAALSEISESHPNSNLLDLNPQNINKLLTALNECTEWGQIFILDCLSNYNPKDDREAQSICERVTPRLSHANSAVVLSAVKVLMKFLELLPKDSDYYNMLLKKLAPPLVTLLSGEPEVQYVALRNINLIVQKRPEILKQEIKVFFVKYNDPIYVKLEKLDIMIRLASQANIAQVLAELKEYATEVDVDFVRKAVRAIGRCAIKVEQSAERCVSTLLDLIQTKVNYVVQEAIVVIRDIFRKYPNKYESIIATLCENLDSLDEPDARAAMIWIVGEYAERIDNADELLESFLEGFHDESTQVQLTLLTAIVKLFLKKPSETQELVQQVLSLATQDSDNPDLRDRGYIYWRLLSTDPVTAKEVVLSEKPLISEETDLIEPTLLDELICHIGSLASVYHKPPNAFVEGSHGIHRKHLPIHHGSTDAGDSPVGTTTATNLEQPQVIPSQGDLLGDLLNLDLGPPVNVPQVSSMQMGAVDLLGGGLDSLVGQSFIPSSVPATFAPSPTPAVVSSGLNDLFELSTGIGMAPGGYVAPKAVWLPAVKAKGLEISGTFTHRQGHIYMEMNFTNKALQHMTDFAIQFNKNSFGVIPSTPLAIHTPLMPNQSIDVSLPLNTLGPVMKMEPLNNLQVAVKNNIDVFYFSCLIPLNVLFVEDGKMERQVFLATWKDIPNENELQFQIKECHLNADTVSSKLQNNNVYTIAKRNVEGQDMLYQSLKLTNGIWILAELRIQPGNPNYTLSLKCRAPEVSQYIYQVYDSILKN
Sequence of ATP-binding cassette sub-family B member 6 (Homo sapiens) (Q9NP58 whole entry, looked up): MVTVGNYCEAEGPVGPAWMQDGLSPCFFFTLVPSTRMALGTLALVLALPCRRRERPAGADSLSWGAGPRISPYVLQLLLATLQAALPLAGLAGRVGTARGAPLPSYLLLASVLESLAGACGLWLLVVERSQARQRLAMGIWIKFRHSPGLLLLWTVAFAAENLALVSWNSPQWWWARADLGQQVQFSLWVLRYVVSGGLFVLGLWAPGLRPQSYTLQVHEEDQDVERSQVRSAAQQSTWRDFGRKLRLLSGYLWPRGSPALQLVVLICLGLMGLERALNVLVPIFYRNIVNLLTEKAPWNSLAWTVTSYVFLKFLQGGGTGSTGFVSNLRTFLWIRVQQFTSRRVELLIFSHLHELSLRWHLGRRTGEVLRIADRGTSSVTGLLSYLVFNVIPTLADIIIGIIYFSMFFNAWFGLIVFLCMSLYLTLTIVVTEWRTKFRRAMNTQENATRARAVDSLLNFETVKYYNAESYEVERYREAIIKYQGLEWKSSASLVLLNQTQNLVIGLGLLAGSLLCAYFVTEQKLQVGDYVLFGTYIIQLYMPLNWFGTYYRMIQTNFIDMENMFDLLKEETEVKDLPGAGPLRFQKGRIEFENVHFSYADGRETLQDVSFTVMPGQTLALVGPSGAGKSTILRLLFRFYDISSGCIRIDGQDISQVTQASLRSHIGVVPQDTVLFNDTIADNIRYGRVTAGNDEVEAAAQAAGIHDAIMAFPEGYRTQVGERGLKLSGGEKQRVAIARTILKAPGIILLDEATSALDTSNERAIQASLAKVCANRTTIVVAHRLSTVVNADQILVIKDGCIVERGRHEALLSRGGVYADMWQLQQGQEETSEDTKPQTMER

Regarding `C=CCNc1nc2c(c(=O)n(C)c(=O)n2C)n1CC(=C)C`, in assay [1], the percent of DMSO control GFP was 101% (inactive). Further, the GFP response vs DMSO in [2] is 101% (inactive); in assay [4], 91.6% (inactive). The percent response of DMSO control in assay [3] was 101% (inactive). For the same molecule, in [5], the GFP response, % of DMSO was 103% (inactive). Further, the double positive events in assay [6] was determined as 63.3%. Moreover, in [6], the vesicle binding response was 176% (inactive). The inhibition is -16.1% (inactive) in [7], 8.24% (inactive) in [11] and 3% (inactive) in assay [15]. In addition, the superoxide response (% of plate) in assay [8] is 103% (inactive). Also, the aptamer binding inhibition in [9] was 3% (inactive). Moreover, the response in assay [10] was -5.19% (inactive); in assay [12], -4.28% (inactive). For the same molecule, the binding (% of control) in [13] was 104% (inactive). Also, in assay [14], the efflux inhibition (fraction of control) is -0.38 (inactive). Besides, the differentiation response in assay [16] is -1.88% (inactive).

With `CC(C)CN(C)Cc1c(C(=O)N2CCc3ccccc3C2)nc2ccc(Cl)cn12`, the percent of DMSO control GFP in assay [1] is 105% (inactive). For the same molecule, the GFP response vs DMSO in assay [2] is 103% (inactive); in [4], 98% (inactive). Also, the percent response of DMSO control in [3] was 107% (inactive). For the same molecule, the GFP response, % of DMSO in [5] is 105% (inactive). Besides, the double positive events in assay [6] was found to be 62.4%. In addition, in [6], the vesicle binding response is 147% (inactive). In addition, the inhibition was 8.29% (inactive) in assay [7], 20.6% (inactive) in [11] and 11% (inactive) in [15]. Besides, the superoxide response (% of plate) in assay [8] is 99.2% (inactive). Moreover, the aptamer binding inhibition in [9] was 0% (inactive). The response in [10] is -16.8% (inactive); in assay [12], -4% (inactive). Moreover, the binding (% of control) in assay [13] is 104% (inactive). For the same molecule, the efflux inhibition (fraction of control) in assay [14] is 0.22 (inactive). For the same molecule, the differentiation response in [16] was -13.3% (inactive).

On to `CCN(CC)C(=O)c1sc(NC(=O)c2c(OC)cccc2OC)c(C#N)c1C`, for which, in assay [1], the percent of DMSO control GFP is 101% (inactive). The GFP response vs DMSO in assay [2] was 98.7% (inactive); in assay [4], 88.2% (inactive). The percent response of DMSO control in assay [3] is 105% (inactive). Also, the GFP response, % of DMSO in assay [5] is 94.7% (inactive). In addition, the double positive events in assay [6] worked out at 66.7%. For the same molecule, the vesicle binding response in assay [6] was 229% (inactive). The results for the inhibition in [7], in assay [11] and in [15] were 1.59% (inactive), -5.78% (inactive) and 14% (inactive), respectively. Besides, in assay [8], the superoxide response (% of plate) was 95.2% (inactive). Besides, in assay [9], the aptamer binding inhibition is 4% (inactive). For the same molecule, the response in assay [10] was -1.95% (inactive); in assay [12], 12% (inactive). In assay [13], the binding (% of control) was 97.3% (inactive). Also, the efflux inhibition (fraction of control) in assay [14] is -0.025 (inactive). For the same molecule, the differentiation response in assay [16] is 5.67% (inactive).

For the molecule `CC1CCc2cc(F)cc3c(=O)c(C(=O)O)cn1c23` (stereo not drawn), in assay [1], the percent of DMSO control GFP is 99% (inactive). In addition, the results for the GFP response vs DMSO in assay [2] and in assay [4] were 111% (inactive) and 101% (inactive), respectively. In assay [3], the percent response of DMSO control is 95.4% (inactive). Also, the GFP response, % of DMSO in assay [5] was 96.5% (inactive). In assay [6], the double positive events came out at 62.3%. In addition, the vesicle binding response in [6] was 204% (inactive). For the same molecule, the values for the inhibition in assay [7], in assay [11] and in assay [15] were -37.8% (inactive), 10.9% (inactive) and -15% (inactive), respectively. For the same molecule, the superoxide response (% of plate) in [8] was 101% (inactive). Moreover, in assay [9], the aptamer binding inhibition is 0% (inactive). For the same molecule, the response in assay [10] is -2.58% (inactive); in assay [12] it was -2.27% (inactive). In addition, the binding (% of control) in [13] is 94% (inactive). Also, the efflux inhibition (fraction of control) in assay [14] was -0.04 (inactive). Further, in [16], the differentiation response is -6.6% (inactive).
